# Screening data from PubChem.
# These entries were drawn from the full list.
# TNAP Pi inh: inhibitors of human tissue-nonspecific alkaline phosphatase; 21,000 tested, under 10 active; P05186; purified TNAP, pNPP, malachite green phosphate absorbance; inhibition, % at 20 µM
# TNAP inh pNP: human TNAP inhibition, p-nitrophenol detection; P05186; purified TNAP, pNPP hydrolysis, absorbance 405 nm; inhibition, % at 20 µM; 21,000 tested, under 10 active; AID 615;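 also: 0% = DMSO only wells and 100% = 1 mM levamisole wells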
# Active calls of the source: *.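 The calls were made as follows: active = inhibition above 50% at the 20 µM single-dose screen; inactive = the rest.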
SMILES,TNAP Pi inh,TNAP inh pNP
O=C(CN1CCC(n2nnc3cc(F)ccc32)CC1)Nc1ccccc1N1CCOCC1,-2.8,-9.2
Cc1ccc(C(=O)CSc2nnc(COc3cc(C)cc(C)c3)o2)cc1,11.8,5.9
CCCn1c(SCc2cc(=O)[nH]c3ccccc23)nc2c1c(=O)n(C)c(=O)n2C,11.7,3.6
COc1cccc(NC(=O)CSc2nnc(-c3cccc(OC(C)C)c3)n2N)c1,12.4,3.9
O=C(CCN1c2ccccc2Sc2ccccc21)OCC(=O)N1CCN(C(=O)c2ccco2)CC1,1.5,-4.2
COc1ccc(C)cc1S(=O)(=O)N(CC(=O)N1CCCC1)c1ccccc1,0.0,0.0
Cc1ccc2cc(C(c3nnnn3C(C)(C)C)N3CCCC3)c(=O)[nH]c2c1C (stereo not drawn),0.0,0.0
Cc1cc(C)n(CC(O)CN2c3ccccc3Sc3ccccc32)n1 (stereo not drawn),8.4,3.3
CC1(c2ccc(Cl)cc2Cl)OCC(Cn2ccnc2)O1 (stereo not drawn),3.4,5.8
Cc1noc(C)c1CSc1ccccc1C(=O)Nc1nccs1,-20.9,3.3
CC(C)(C)c1[nH]nc2c1C(Cc1ccccc1)C(C#N)=C(N)O2 (stereo not drawn),0.2,6.2
